Compound activity from PubChem BioAssay.
Shown are actives, neighbours in structure and some others; about 1.7% of the full set was active somewhere.
GLP-1R agonist = activates the human GLP-1 receptor; P43220; HEK293 GLP-1R CRE-luciferase, luminescence, 4-6 h; cells express a hypersensitive GLP-1R form; Potency, µM (top dose mostly 45.6 µM), without a hit: at the top dose activation, most hits filed as activators; 380,000 tested, 0.007% active; AID 624172; note: % of control where 0% means no effect
Target sequence (P43220 whole entry, looked up): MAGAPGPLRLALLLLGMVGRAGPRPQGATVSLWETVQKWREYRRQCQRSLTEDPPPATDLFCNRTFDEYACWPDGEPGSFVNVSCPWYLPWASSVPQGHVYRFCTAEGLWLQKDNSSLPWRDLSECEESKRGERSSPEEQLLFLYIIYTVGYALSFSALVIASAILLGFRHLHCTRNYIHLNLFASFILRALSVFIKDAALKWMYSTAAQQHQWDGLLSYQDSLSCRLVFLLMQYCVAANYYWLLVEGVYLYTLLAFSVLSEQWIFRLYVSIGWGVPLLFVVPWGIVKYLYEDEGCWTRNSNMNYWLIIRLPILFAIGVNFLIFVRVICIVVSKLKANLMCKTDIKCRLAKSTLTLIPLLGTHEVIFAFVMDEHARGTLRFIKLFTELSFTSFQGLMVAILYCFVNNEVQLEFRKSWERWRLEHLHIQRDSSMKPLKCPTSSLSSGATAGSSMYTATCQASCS
RGS4 inh = human RGS4 inhibition; AID 504845; P49798; Potency, µM (highest dose often 114 µM), inactives show at the highest dose activity change, negative = inhibition, usual class: inhibitors; 390,000 tested, 0.039% active; Transcreener GDP fluorescence polarization, RGS4-accelerated GTP hydrolysis; note: % is set by controls: 0 for no effect and ±100 for the full control effect; nearly all actives have a fitted effect of over 75% in size
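MLSMR compounds (23 nl, pin-transferred) preincubated 10 min at room temperature with a 500nM (2x) first reagent, then RGS4 at 900nM (2x) plus Transcreener GDP mix added; fluorescence polarization (620/688 nm) read before and after 90 min at 30 °C.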
GLP1R inv ag = acts as inverse agonist at human GLP-1 receptor | 410,000 tested, 1.6% active | HEK293 GLP-1R CRE-luciferase, luminescence, 24 h; GLP-1R form is constitutively active | P43220 | Potency, µM (top dose mostly 38.3 µM), for the others: top-dose activity change, negative = inhibition, actives largely listed as inhibitors; note: % is set by controls: 0 for no effect and ±100 for the full control effect; nearly all actives have a fitted effect of over 55% in size
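Luminescence readout: a drop in cAMP-driven luciferase signal flags inverse agonism at a constitutively active GLP-1R stably expressed in HEK293. Compound exposure lasted 24 hr at 37 deg C, 5% CO2.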
HEK293 tox = cytotoxic in the GLP-1 receptor inverse agonist counter-screen | HEK293 cAMP-luciferase reporter cells, luminescence, 24 h | Potency, µM (doses to about 38.3 µM), without a hit: at the highest dose activity change, negative = inhibition, usual class: inhibitors | 410,000 tested, 0.13% active | AID 624418;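 note: loss of luciferase light is scored as toxicity; % is set by controls: 0 for no effect and ±100 for the full control effect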
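Step one: seed cells (200 cells/uL, DMEM with 10% Nu serum, 1% pen-strep). Step two: 12-hour incubation at 37 deg C. Step three: pin 23 nL compound, incubate 24 hr. Step four: add luciferase reagent, read luminescence 12 min later.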
PTHR1 ag = agonists of human PTHR1 parathyroid hormone receptor; 410,000 tested, 0.075% active; Potency, µM (doses to about 115 µM), without a hit: top-dose activation, usual class: activators; AID 743266; HEK293 GP2 PTHR1 cells, GloSensor cAMP luminescence, 1 h; Q03431; note: nearly all actives have a fitted effect of over 55% in size
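HEK-293-derived GP2 cells expressing PTHR1 and a GloSensor cAMP reporter, 3,000/well, plated overnight, given luciferin plus IBMX (each 0.5 mM as added) for 1 h at 37 °C, then compound for 1 h at 37 °C. Luminescence was read after 15 min at room temperature.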
Starred values were filed as active, the others as inactive; i = inactive; u = inconclusive; x = not tested or not shown; [ ] = another dose, or the depositor's remark. Calls come from the whole dose curve; as a rule, active = well fitted curve in the direction sought with a large enough effect; inconclusive = small, poorly fitted or top-dose-only effect, or another doubt; inactive = no such curve, though single readings can be large; an effect the other way counts as inactive or inconclusive. Potency is the fitted concentration of half-maximal effect.

SMILES	GLP-1R agonist	RGS4 inh	GLP1R inv ag	HEK293 tox	PTHR1 ag
CCOc1ccccc1/C=N\Nc1cnn(Cc2ccccc2)c(=O)c1Cl	13.5%	3.3%	7.94µM*	-21.7%	-7.7%
Cc1ccc(C(=O)N(CCc2ccccc2)Cc2ccccc2)cc1S(=O)(=O)N1CCOCC1	5.4%	19.9%	10µM*	-10.5%	-23.7%
C[C@@H](NC(=O)c1ncn(Cc2ccccc2)c1C(=O)N[C@H](C)c1ccccc1)c1ccccc1	7.9%	-2.8%	u	2.9%	-17.9%
CCOc1ccc(CCNC(=O)c2cn(CC)c3ccc(S(=O)(=O)N4CCCCCC4)cc3c2=O)cc1OCC	0.4%	-1.5%	15.8%	-14.1%	-2.0%
CC(Sc1nc(-c2ccccc2)cc(C(F)(F)F)n1)C(=O)O (stereo not given)	3.4%	u	-2.2%	4.7%	4.9%
Cc1ccc(C)c(NC(=O)CCN2CCc3ccccc3C2)c1	6.0%	-20.0%	11.2µM*	2.9%	i
OC(CNc1ccnc2cc(Cl)ccc12)CNC1CCCCC1 (stereo not given)	-11.9%	15.9%	u	5.01µM*	i
O=C(Cn1c(-c2cccs2)cc2ccccc21)N1CCN(c2ccccc2F)CC1	x	-0.7%	u	-1.1%	-52.5%
CN1[C@@H]2CCC[C@@H]1CC(NC(=O)c1nn(C)c3ccccc13)C2 (stereo not given in full)	-0.7%	x	x	x	x
COc1cccc(/C=C2\SC(=S)N(CCCC(=O)N(CCO)c3ccccc3)C2=O)c1	2.7%	-18.8%	4.47µM*	-13.8%	i
CO/N=C(/CNC(=O)c1cccc(Cl)c1)c1ccc(Cl)cc1	1.4%	-34.0%	11.2µM*	28.0%	i
Cc1nc2c(OCc3ccc(Cl)cc3)cccn2c1N(C)C(=O)CCC1CCCC1	3.3%	x	15.6%	0.6%	-40.7%
CCCc1ccc(-c2cc(NC(=O)CSc3n[nH]c(N)n3)n(-c3ccccc3)n2)cc1	3.0%	15.9%	50.2%	5.6%	15.8µM*
O=C(OCc1ccc(O)cc1)c1c(-c2ccsc2)oc2ccc(N3CCOCC3)cc12	22.7%	-14.8%	-0.8%	106.8%	-10.8%
COc1ccc2c(c1)-c1nc(NC(=O)c3ccc(Cl)cc3)sc1CC2	x	-34.2%	10.3%	2.7%	i
O=C(NCCC1=CCCCC1)NC12CC3CC(CC(C3)C1)C2	-5.2%	26.3%	5.62µM*	15.6%	-16.1%[57.5 µM]
COc1cccc(C(=O)NCCc2csc(-c3ccc(Cl)cc3)n2)c1	x	-1.7%	u	-6.0%	i
CCc1ccc2nc(NC(=O)C3CSC4(C)CCC(=O)N34)sc2c1 (stereo not given)	11.9%	-37.4%	5.62µM*	-17.0%	i
COc1ccc(N2C(=O)CS/C2=N\C(=S)Nc2ccccc2)cc1	8.9%	-2.8%	12.6µM*	u	i
Cc1nc(Nc2nc(CSc3nc4ccccc4[nH]3)cc(=O)[nH]2)nc2ccccc12	-4.0%	-33.8%	1.12µM*	u	i
CCOC(=O)c1cc(-c2ccc(F)cc2)n(CC(=O)NCc2ccc(OC)cc2)c1C	x	-11.8%	11.4%	3.0%	i
Cc1cc2c(cc1S(=O)(=O)Nc1cccc(C#N)c1)OCC(=O)N2	x	1.5%	10.9%	1.3%	-6.3%
C=C1C(=O)O[C@@H]2[C@@H]1CC/C(C)=C\CC[C@@]1(C)O[C@H]21	-11.0%	x	x	x	x
Cc1[nH]c2ccccc2c1/C=N/Nc1ccc([N+](=O)[O-])cc1	3.8%	0.1%	2.82µM*	u	-5.2%
COc1ccccc1NC(=S)NCC1CCCCC1	4.7%	u	10µM*	u	0.9%
COc1cccc(/C=C2\SC(=S)N(CCC(=O)NCCc3ccc(O)cc3)C2=O)c1	-2.9%	18.2%[11.4 µM]	3.98µM*	u	-86.5%
